The first experiment deals with IL7. In words: pooled miR-30 sensor sort-seq; sequence = guide strand. The note with it: shRNA.
For the sequence TTTTCTTCCAAACTCTTTGTTG, the sensor-assay potency score (higher = more potent) is -0.54.

Consider TTTATTTTCTTCCAAACTCTTT, for which the sensor-assay potency score (higher = more potent) is -0.524.

In turn, TATCACAATCAGATGATGCTAC returned a sensor-assay potency score (higher = more potent) of 0.423.

As for TTGTTTGTATTCATCTTCTAGT, the sensor-assay potency score (higher = more potent) is -0.373.

With TAGCATCACAGATATGTCTTTT, the sensor-assay potency score (higher = more potent) is -0.445.

Sequence TAGGAAACACAAGTCATTCAGT returned a sensor-assay potency score (higher = more potent) of 0.00202.

TATTATTGCAACTGATACCTTA yielded a sensor-assay potency score (higher = more potent) of -0.0538.

The sequence TATCTCTTGTAATAGTCTCTTT displayed a sensor-assay potency score (higher = more potent) of -0.557.

The sequence TAAAGATTTATTTTCTTCCAAA had a sensor-assay potency score (higher = more potent) of -1.11.

Sequence TTCCTTATTAGCATCACAGATA returned a sensor-assay potency score (higher = more potent) of -0.731.

Take TTCTAGTAATACAATATGCATT: the sensor-assay potency score (higher = more potent) was -1.23.

The next experiment addresses ILDR2. The experiment is described as above. Conditions: shRNA.
Consider TAGTACAGGACCTTCATGGAGT, for which the sensor-assay potency score (higher = more potent) is 0.283.

The sequence TCTGCATCATGAACAATCGTGA registered a sensor-assay potency score (higher = more potent) of -0.116.

For TGAACAATCGTGATCTCTCTGC, the sensor-assay potency score (higher = more potent) was -0.125.

TACTACTCGAACAGTCCTCCTG had a sensor-assay potency score (higher = more potent) of 0.188.

In turn, TAATACAGTAATAGAGTCCGCT registered a sensor-assay potency score (higher = more potent) of 0.505.

TTATATCTGCCTCTCATCCTTC showed a sensor-assay potency score (higher = more potent) of -0.505.

The sequence TGAACTTCCACTGCACAACTGC yielded a sensor-assay potency score (higher = more potent) of -0.265.

In the case of TTGTCGGGCACTGTGACCTGAA, the sensor-assay potency score (higher = more potent) was -0.304.

For the sequence TACAGTAATAGAGTCCGCTGTC, the sensor-assay potency score (higher = more potent) was found to be 0.133.

In turn, TTGAAGCTACTACTCGAACAGT returned a sensor-assay potency score (higher = more potent) of -0.815.

TTCTCTTGCTGAGAGATTGGGC yielded a sensor-assay potency score (higher = more potent) of -0.528.

As to TAGGACTTGAACTTCCACTGCA, the sensor-assay potency score (higher = more potent) turned out to be 0.867.

In the next experiment the target is IMMP2L. Described as above. Conditions: shRNA.
In turn, TTGATGTATCTTTTCACCCACC yielded a sensor-assay potency score (higher = more potent) of -0.733.

TTCAAAGAAGGCTGCATCGATG returned a sensor-assay potency score (higher = more potent) of -1.29.

For TTCAAGAGCAATCACTCTCTTA, the sensor-assay potency score (higher = more potent) was -0.135.

The sequence TAATGATCTTCTGTTCTGGGTT displayed a sensor-assay potency score (higher = more potent) of -0.0559.

TCAAAATTCCTCACTTTCCAGT gave a sensor-assay potency score (higher = more potent) of -0.183.

Turning to TTCAAAAGCACCACATCAGATG, the sensor-assay potency score (higher = more potent) is -0.957.

As to TCTTAATGATCTTCTGTTCTGG, the sensor-assay potency score (higher = more potent) was determined as 0.00439.

As for AATGATACAATGTCACCACGGT, the sensor-assay potency score (higher = more potent) was 0.432.

In turn, ATCGATGCTCCTTCTACTCTTG displayed a sensor-assay potency score (higher = more potent) of -0.658.

In turn, TAAATATTTCTCGCACAGCATC displayed a sensor-assay potency score (higher = more potent) of -1.39.

The sequence TATGGTTCTGACAATATCTCCT showed a sensor-assay potency score (higher = more potent) of 0.439.

TCTACTCTTGCCACACAGGCGA yielded a sensor-assay potency score (higher = more potent) of -0.683.

The target in the next experiment is INF2. The experiment is described as above. Conditions: shRNA.
Sequence TAGAGTTGTGCTCACGTGCCAC had a sensor-assay potency score (higher = more potent) of -0.638.

Sequence TTTCAATCTCGTGCTTCTCGGG yielded a sensor-assay potency score (higher = more potent) of -0.468.

The sequence TTGAGGTTCAGGCTCTTCTTGG came in with a sensor-assay potency score (higher = more potent) of -1.01.

In turn, TTTCAGGATGCTCTCACTCTGG yielded a sensor-assay potency score (higher = more potent) of -0.623.

TGTTGTAGCATCAAGGCCGGGC: the sensor-assay potency score (higher = more potent) is -0.171.
Also: reference of the scale not given here.
